Assay results as given in ChEMBL document CHEMBL3433997, “St. Jude Leishmania screening dataset” (2016).

How the values were obtained:
Type in all cases: functional
[1] = molecular target: Solute carrier family 2, facilitated glucose transporter member 1 (Homo sapiens) (UniProt P11166); assay: ST_JUDE_LEISH: Cytotoxicity at 2uM final concentration against transgenic Leishmania Mexicana promastigotes LmGLUT1 that are glucose transport deficient and complemented with the human glucose transporter GLUT1. Activity is measured by DNA content using SYBR green in vitro
[2] = molecular target: Hexose transporter 1 (Plasmodium falciparum) (UniProt O97467); assay: ST_JUDE_LEISH: Cytotoxicity at 2uM final concentration against transgenic Leishmania Mexicana promastigotes LmPfHT that are glucose transport deficient and complemented with the Plasmodium falciparum hexose transporter. Activity is measured by DNA content using SYBR green in vitro
[3] = molecular target: Glucose transporter (Leishmania mexicana) (UniProt O61059); assay: ST_JUDE_LEISH: Cytotoxicity at 2uM final concentration against transgenic Leishmania Mexicana promastigotes LmGT2 that are glucose transport deficient and complemented with the L. Mexicana glucose transporter 2. Activity is measured by DNA content using SYBR green in vitro

Chain of Solute carrier family 2, facilitated glucose transporter member 1 (Homo sapiens) (P11166 whole entry): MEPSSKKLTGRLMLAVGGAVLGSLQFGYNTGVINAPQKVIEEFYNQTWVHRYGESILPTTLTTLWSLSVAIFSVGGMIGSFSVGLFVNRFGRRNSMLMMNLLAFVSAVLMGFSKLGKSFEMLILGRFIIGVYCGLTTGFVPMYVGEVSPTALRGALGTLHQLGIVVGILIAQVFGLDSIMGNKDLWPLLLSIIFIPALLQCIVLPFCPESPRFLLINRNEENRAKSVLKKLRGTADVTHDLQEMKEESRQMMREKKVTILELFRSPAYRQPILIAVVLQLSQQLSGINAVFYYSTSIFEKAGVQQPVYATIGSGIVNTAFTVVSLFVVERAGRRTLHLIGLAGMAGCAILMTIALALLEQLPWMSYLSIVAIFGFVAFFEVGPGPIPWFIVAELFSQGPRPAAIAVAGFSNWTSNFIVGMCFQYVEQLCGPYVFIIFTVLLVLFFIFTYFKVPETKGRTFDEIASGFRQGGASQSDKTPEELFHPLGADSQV

Row | Compound | inhibition [1] | inhibition [2] | inhibition [3]
1 | CCN(CC)CCNc1nc(C=Cc2ccc(Cl)cc2)nc2cc3ccccc3cc12 | -0.78% | -0.58% | -1.66%
2 | CN1CCCN(Cc2cccc(-c3ccc(NS(=O)(=O)c4cccc5cccnc45)cc3)c2)CC1 | 1.84% | 1.21% | -3.11%
3 | CCCN(CC1CC1)c1ncc(-c2cccc(CNCc3ccccc3O)c2)cn1 | -1.8% | -2.3% | -1.63%
4 | O=S(=O)(Nc1ccc2nccc(N3CCNCC3)c2c1)c1ccc2c(Cl)cccc2c1 | 0.28% | -0.67% | -0.37%
5 | O=C(NCCCCN1CCC(c2ccc3c(c2OCCO)CCCC3)CC1)c1ccc2oc(-c3ccc(C(F)(F)F)cc3)cc2c1 | 1.2% | 2.49% | 2.18%
6 | O=C(Nc1nccs1)c1sc2ccccc2c1O | 3.63% | 2.26% | 1.45%
7 | CCCCCCC(C)c1cc(O)c2c(c1)OC(C)(C)C=C2c1ccncc1 (stereo not given) | 1.01% | -0.62% | 0.58%
8 | CCNc1cc(C(=O)N[C@@H](Cc2ccccc2)[C@H](O)CNC2CCC(C)(C)C2)cc(N2CCCCS2(=O)=O)c1 (stereo not given in full) | 2.05% | 2.29% | 2.37%
9 | CC(C)n1cc(CN2CCCC(C(=O)Nc3cccc(-c4cc5ccccc5[nH]4)c3)C2)cn1 (stereo not given) | 2.2% | -0.11% | -0.59%
10 | Nc1c(Cl)cc(C(O)CNCCCCCCOCCC=C2CCOCC2)cc1Cl (stereo not given) | -0.91% | 0.32% | -1.31%
11 | Cc1c(NC(=O)COc2ccc(Cl)cc2C(=O)c2cc(F)cc(C(F)(F)F)c2)ccc2ncsc12 | 9.85% | 9.17% | 7.93%
12 | CC1CNC(c2cccc(NC(=O)Nc3cccc(C4=NC(C)CN4)c3)c2)=N1 (stereo not given) | 6.32% | 8.33% | 6.15%
13 | CCn1c(=O)c(C(=O)Nc2cc(Cl)c(OC)cc2OC)nc2ccccc21 | 11.7% | 9.32% | 10.5%
14 | Cc1cc2ncn(-c3nccc(NCc4ccc(F)cc4)n3)c2cc1C | -0.72% | -1.37% | -0.57%
15 | C=CCN(c1ccc(OC)cc1)S(=O)(=O)c1ccc(Cl)c(C(=O)Nc2cccc(C#N)c2)c1 | -1.28% | 4.89% | 4.17%
16 | COc1ccc(Nc2nc(NC3CCCC3)cc(-c3ccc(OC)cc3)n2)cc1 | -0.76% | 0.56% | -0.75%
17 | Cc1noc(C)c1-c1cccc(CNCc2ccc(-c3cccc(-c4nc5ccccc5[nH]4)c3)cc2)c1 | -0.68% | -1.65% | -4.01%
18 | COc1cccc(-c2cccc(-c3ccc(NC(=O)c4ccc([N+](=O)[O-])o4)cc3)n2)c1 | 66.2% | 59.8% | 23.3%
19 | O=C(O)CCc1ccc(-c2c[nH]c3ncc(-c4ccc5ncccc5c4)cc23)cc1 | 10.2% | 8.63% | 5.55%
20 | COc1cc2ccccc2c(CNCCCCCCNCc2c(OC)c(OC)cc3ccccc23)c1OC | 4.39% | 3.44% | 1.23%
21 | Oc1ccc(Cc2cc(Oc3c(I)cc(CCc4ncc[nH]4)cc3I)ccc2O)cc1 | 0.12% | 1.92% | 1.23%
22 | CN1CCC(NCc2cccc(-c3ccc(S(=O)(=O)NCc4ccccc4)c(F)c3)c2)CC1 | 2.09% | 3.75% | 4.35%
23 | O=C(NC1CCN(CCN2CCC(c3cn(CCO)c4ccccc34)CC2)CC1)c1ccc(-c2ccc(C(F)(F)F)cc2)cc1 | -1.51% | 3.18% | 0.94%

Row | Compound | inhibition [1] | inhibition [2] | inhibition [3]
24 | CCCCCCCCn1c2c(c(=N)c3c1CCC3)CCC2 | 87.3% | 91.5% | 89.9%
25 | CC(C)(CN)c1nc(-c2ccc(Cl)c(O)c2)c(-c2ccncc2)[nH]1 | -2.49% | 0.02% | 1.18%
26 | CCN1CCC(N(CCCCCCCCc2ccc(C(F)(F)F)cc2)C(=O)Cn2c(CCc3cccc(F)c3F)cc(=O)c3ccccc32)CC1 | 8.91% | 9.52% | 4.76%
27 | O=C(/C=C/c1ccc(Cl)c(Cl)c1)NCCCCCN1CCN(C(=O)Nc2ccc(C(F)(F)F)cc2)CC1 | 2% | 1.98% | 0.71%
28 | Cc1[nH]cc(Br)c(=O)c1-c1ccc(Oc2ccc(OC(F)(F)F)cc2)cc1 | 3.93% | 4.74% | 4.41%
29 | O=C(Nc1ccnc(-c2cccnc2)n1)c1cc(C(F)(F)F)cc(C(F)(F)F)c1 | -1.69% | 0.27% | -3.85%
30 | O=C(Nc1ccccc1)c1ccc(-c2cc3ccncc3cc2OC2CCNCC2)s1 | -3.12% | 3.86% | -3.49%
31 | CCOC(=O)c1ccc(NC(=O)Nc2cccc(-c3ccc(-c4nc5cc(C(F)(F)F)ccc5[nH]4)cc3)c2)cc1 | -0.08% | 1.53% | 0.3%
32 | Oc1ccc2[nH]c(-c3cccc(F)c3)nc2c1CNCc1ccccc1 | 9.11% | 3.29% | 2.86%
33 | CC(=O)Nc1ccc(C(=O)NC2CCN(c3ccnc4cc(Cl)ccc34)C2)cc1 (stereo not given) | 0.36% | 0.28% | 1.4%
34 | Cc1c(N)ccc2[nH]c(-c3ccc(N)cc3)nc12 | 3.21% | 4.3% | 2.89%
35 | Cc1nc(-c2cccc(C(=O)N(Cc3cncn3Cc3cccc(C(F)(F)F)c3)CC3CC3)c2)cs1 | 2.11% | 4.67% | 4.26%
36 | COc1cc(NCC(O)CNc2cc(Cl)nc3ccccc23)nc2ccccc12 (stereo not given) | 8.65% | 8.28% | 7%
37 | Cc1cc(N2CCCC2)nc(Nc2ccc(NC(=O)c3ccc(Br)o3)cc2)n1 | 4.16% | 9.42% | 5.64%
38 | CCC(C)(C)c1ccc(Oc2ccc(NC(=O)Nc3ccc(Cl)c(Cl)c3)cc2)cc1 | 1.75% | 1.24% | 1.26%
39 | O=C(Cn1c(CCc2cccc(F)c2F)nc(=O)c2ccccc21)N(CCCN1CCCC1)Cc1ccc(-c2ccc(C(F)(F)F)cc2)cc1 | 8.01% | 7.63% | 9.22%
40 | CCN(CC)CCCCOc1ccc2c(c1)C(=O)c1cc(OCCCCN(CC)CC)ccc1-2 | 10.2% | 4.61% | 0.2%
41 | O=C(Nc1ccc(F)cc1)NC1CCN(c2ccnc3cc(Cl)ccc23)C1 (stereo not given) | -0.37% | -1.17% | -1.87%
42 | O=S(=O)(NC1CCN(c2ccnc3cc(Cl)ccc23)C1)c1ccc(F)cc1 (stereo not given) | 0.47% | 1.68% | 1.83%
43 | CC(C)CCNC(=O)C1Cc2c([nH]c3cc(Br)ccc23)C2(CCN(Cc3ccccc3)CC2)N1 (stereo not given) | 15% | 11.3% | 14.8%
44 | CN1CCCc2ccc(NC(=O)c3cc(-c4ccc(Cl)cc4)cs3)cc2C1 | 1.97% | 4.89% | 1.2%
45 | O=C(Cc1ccccc1)NC(CCN1CCC(O)(c2cccc(C(F)(F)F)c2)CC1)c1ccc(Cl)c(Cl)c1 (stereo not given) | 4.97% | 1.61% | 0.53%
